Inconclusive results are not listed. Calls of active or inactive are those of the source. Unless noted, calls come from the whole dose curve; as a rule, active = well fitted curve in the direction sought with a large enough effect; inconclusive = small, poorly fitted or top-dose-only effect, or another doubt; inactive = no such curve, though single readings can be large; an effect the other way counts as inactive or inconclusive.

Assay [1] in a line: P-glycoprotein substrates identified in KB-3-1 adenocarcinoma cell line, qHTS therapeutic library screen (AID 1346986). Note: nearly all actives have a fitted effect of over 60% in size.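 Note: potency is the fitted concentration of half-maximal effect; potency is for cytotoxicity meaning loss of cell viability.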 An outline of the steps: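 Viability by CellTiter-Glo after 72 h compound exposure at 37 degree C, 5% CO2. Cytotoxic call: curve class -1.1 to -2.4, maximum response >50%, AC50 < 10 uM, compared across KB-3-1 and P-gp-overexpressing KB-8-5-11.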
Background: qHTS replaces the single test concentration by a dilution series.

The nature of assay [2]: P-glycoprotein substrates identified in KB-8-5-11 adenocarcinoma cell line, qHTS therapeutic library screen (AID 1346987). Note: nearly all actives have a fitted effect of over 65% in size. Note: potency is the fitted concentration of half-maximal effect. An outline of the steps: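 In this qHTS, P-gp-rich KB-8-5-11 cells received library compounds across a concentration range. Viability was quantified by luminescence after 72 h at 37 degree C.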
Assay [3] can be described thus: Primary qHTS for inhibitors of nuclear receptor binding SET domain protein 2 (NSD2) in an isogenic RCH-ACV NSD2 p.E1099K mutant (9B) (AID 1645876). Note: nearly all actives have a fitted effect of over 70% in size. Note: potency is the fitted concentration of half-maximal effect.
Assay [4] in a line: Primary qHTS for inhibitors of nuclear receptor binding SET domain protein 2 (NSD2) in an RCH-ACV wild type WT cells (2C) (AID 1645877). Note: nearly all actives have a fitted effect of over 70% in size. Note: potency is the fitted concentration of half-maximal effect.
The nature of assay [5]: NCATS anti-infectives library activity on HEK293 viability as a counter-qHTS vs the C. elegans viability qHTS (AID 1745854). Note: % is set by controls: 0 for no effect and ±100 for the full control effect. An outline of the steps: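 CellTiter-Glo luminescence, read on a CCD imager, scored viability of HEK293 cells after 24 hr compound exposure at 37C. Library tested in several concentrations, 1:5 steps, up to 41.7 uM; digitonin served as control.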
For assay [6], the target named is Glutathione peroxidase 1 (Homo sapiens) (UniProt P07203). As to the kind of experiment: Primary qHTS Assay for Inhibitors of Recombinant Selenoprotein Glutathione Peroxidase 1 (GPX1) (AID 1845191). Note: nearly all actives have a fitted effect of over 65% in size. Note: potency is the fitted concentration of half-maximal effect. An outline of the steps:
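GR-coupled readout: NADPH consumption tracked by fluorescence, ex 340/em 450 nm, at t=0 and after 15 min at RT. Final mix 10 nM GPX1, 1 mM GSH, 0.5 mM CHP, 0.5 mM NADPH, 100 nM GR, 0.01% BSA, following 30 min enzyme–compound preincubation.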

Assay [7] deals with Catechol O-methyltransferase (Homo sapiens) (UniProt P21964). In words: Confirmatory Screen for Target Class Profiling of Small Molecule Inhibitors of Methyltransferases (AID 1745852; calls by dose curve; note: potency is the fitted concentration of half-maximal effect; for activity change, negative = inhibition: % is set by controls: 0 for no effect and ±100 for the full control effect). Particulars: MTase-Glo luminescence, SAH detection, recombinant enzyme; measured here: COMT max response; stronger effect = lower value.
Catechol O-methyltransferase (Homo sapiens), sequence (P21964 whole entry, looked up): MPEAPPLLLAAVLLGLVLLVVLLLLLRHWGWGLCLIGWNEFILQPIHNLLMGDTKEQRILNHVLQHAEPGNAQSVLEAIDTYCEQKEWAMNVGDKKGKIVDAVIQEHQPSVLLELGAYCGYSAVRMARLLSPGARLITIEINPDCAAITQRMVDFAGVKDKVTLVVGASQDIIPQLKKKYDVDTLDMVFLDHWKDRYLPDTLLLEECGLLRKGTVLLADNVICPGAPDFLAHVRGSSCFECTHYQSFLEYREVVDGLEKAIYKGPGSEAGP
Assay [8] has as its target Guanidinoacetate N-methyltransferase (Homo sapiens) (UniProt Q14353). Described as above. Particulars: activity change, negative = inhibition: at 57.3 µM (top of the series) unless noted.
The target in assay [9] is Nicotinamide N-methyltransferase (Homo sapiens) (UniProt P40261). Described as above. The following applies: MTase-Glo luminescence, SAH detection, recombinant enzyme; measured here: NNMT max response; stronger effect = lower value.
Nicotinamide N-methyltransferase (Homo sapiens), sequence (P40261 whole entry, looked up): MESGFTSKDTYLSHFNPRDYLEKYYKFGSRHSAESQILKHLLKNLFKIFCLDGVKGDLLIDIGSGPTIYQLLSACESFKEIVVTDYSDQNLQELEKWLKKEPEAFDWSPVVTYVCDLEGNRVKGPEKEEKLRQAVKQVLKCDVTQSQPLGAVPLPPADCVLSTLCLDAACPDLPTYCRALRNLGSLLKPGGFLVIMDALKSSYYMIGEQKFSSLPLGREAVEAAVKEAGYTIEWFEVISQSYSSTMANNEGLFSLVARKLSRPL
Assay [10] concerns the target Phenylethanolamine N-methyltransferase (Homo sapiens) (UniProt P11086). The description is as above. The following applies: MTase-Glo luminescence, SAH detection, recombinant enzyme; measured here: PNMT max response; stronger effect = lower value.

Glutathione peroxidase 1 (Homo sapiens), sequence (P07203 whole entry, looked up): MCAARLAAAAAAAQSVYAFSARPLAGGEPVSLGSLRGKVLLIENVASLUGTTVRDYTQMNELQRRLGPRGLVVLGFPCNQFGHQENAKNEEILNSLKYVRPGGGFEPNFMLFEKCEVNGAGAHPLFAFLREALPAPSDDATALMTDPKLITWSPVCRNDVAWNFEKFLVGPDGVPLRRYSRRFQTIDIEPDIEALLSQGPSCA
Phenylethanolamine N-methyltransferase (Homo sapiens), sequence (P11086 whole entry, looked up): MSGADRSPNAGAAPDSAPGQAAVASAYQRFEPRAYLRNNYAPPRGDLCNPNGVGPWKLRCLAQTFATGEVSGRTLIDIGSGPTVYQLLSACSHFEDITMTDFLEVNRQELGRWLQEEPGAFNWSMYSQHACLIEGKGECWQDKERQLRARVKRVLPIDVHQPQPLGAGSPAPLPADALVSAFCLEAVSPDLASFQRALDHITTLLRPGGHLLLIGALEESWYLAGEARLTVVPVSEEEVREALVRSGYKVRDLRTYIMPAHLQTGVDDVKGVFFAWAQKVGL

`CC(C)C(=O)OC[C@@]1(N=[N+]=[N-])O[C@@H](n2ccc(N)nc2=O)[C@H](OC(=O)C(C)C)[C@@H]1OC(=O)C(C)C`: the Potency result in assay [1], in [2], in [3] and in assay [4] was “inactive” throughout. Further, in assay [5], the outcome is “inactive”.

For the molecule `O=C1/C(=C/c2ccc(O)c(O)c2)Oc2ccccc21`, the Potency entry in assay [1] and in assay [2] was “inactive” in each case. Besides, the results for the Potency in assay [3] and in assay [4] were 1.84 µM (active) and 2.06 µM (active), respectively.

In the case of `CC/C=C\CC1C(=O)CCC1CC(=O)OC` (stereo unspecified), the Potency result in assay [1], in [2], in assay [3], in assay [4] and in [6] was “inactive” each time.

For `Nc1ncnc2c1nc(Cl)n2C1O[C@H](CO)[C@@H](O)[C@H]1O` (stereo partly specified), the Potency in assay [1] was 2.91 µM (active); in [2] it was 1.84 µM (active); in assay [3], 2.59 µM (active); in [4], 1.84 µM (active).

For `CC(C)C(=O)OC[C@H]1O[C@@H](n2ccc(N)nc2=O)[C@](C)(F)[C@@H]1OC(=O)C(C)C`, the Potency result in assay [1], in assay [2], in [3] and in assay [4] was “inactive” throughout. Moreover, in assay [5], the outcome is “inactive”.

On to `Cc1cncc2cccc(S(=O)(=O)N3CCCNC[C@@H]3C)c12`, for which the Potency in [1] is 6.51 µM (active); in [2] it was 1.64 µM (active); in assay [3], 13 µM (active); in assay [4], 3.66 µM (active). For the same molecule, the Potency entry in [6] is “inactive”.

For the molecule `OCC(O)CCO/N=C1/C(c2c(O)[nH]c3ccccc23)=Nc2ccccc21` (stereo unspecified), the Potency in assay [1] was 14.6 µM (active); in [2], 16.4 µM (active); in assay [3] it was 2.59 µM (active); in assay [4] it was 2.59 µM (active). Besides, the Potency result in assay [6] was “inactive”.

Take `Cc1cn([C@H]2C[C@H](O)[C@@H](CO)O2)c(=O)nc1N`: the Potency result in assay [1], in assay [2], in [3], in [4] and in assay [6] was “inactive” in each case.

Take `OC[C@H]1O[C@@H](O[C@@H]2OC=C[C@H]3[C@H](O)[C@@H]4O[C@]4(CO)[C@@H]23)[C@H](O)[C@@H](O)[C@@H]1O`: the Potency entry in [1], in assay [2], in assay [3] and in assay [4] was “inactive” in each case. The outcome in assay [5] was “inactive”.

In the case of `C[C@@H](Oc1cc(-n2cnc3ccc(OC4CCN(C)CC4)cc32)sc1C(N)=O)c1ccccc1Cl`, the Potency in assay [1] is 0.0184 µM (active); in assay [2], 0.461 µM (active); in [3], 0.0411 µM (active); in assay [4], 0.058 µM (active); in assay [8], 8.57 µM (active). Further, the activity in assay [7] was -96.8%; in [9], -85.5%; in [10], -96.2%.

On to `Cc1ccc([N+](=O)[O-])cc1S(=O)(=O)N(C)/N=C\c1cnc2ccc(Br)cn12`, for which the Potency in [1] was 0.164 µM (active); in [2], 0.231 µM (active); in assay [3] it was 0.058 µM (active); in assay [4] it was 0.0517 µM (active).

For the molecule `NC(=O)c1ncn(C2O[C@H](CO)[C@@H](O)[C@H]2O)c1N` (stereo partly specified), the Potency result in assay [1], in assay [2], in [3] and in [4] was “inactive” in each case.

On to `S=c1ssc2c1CCC2`, for which the Potency result in assay [1], in [2], in [3] and in assay [4] was “inactive” throughout. For the same molecule, the figures for the activity in [7], in [9] and in [10] were -2.41%, -69.9% and -71%, respectively. In assay [8], this molecule yielded an activity change, negative = inhibition of 0%. Besides, in assay [6], the Potency is 14.3 µM (active).

For the molecule `COc1cc(OC)c(/C=C2\C(=O)Nc3ccccc32)c(OC)c1`, the Potency in assay [1] was 0.92 µM (active); in [2], 0.92 µM (active); in assay [3], 1.03 µM (active); in assay [4] it was 0.92 µM (active). Further, in [6], the Potency entry was “inactive”.

Turning to `CSc1cc2c(s1)c1cnn(Cc3ccccc3F)c(=O)c1n2C`, the Potency result in assay [1], in assay [2], in assay [3] and in assay [4] was “inactive” each time.

Take `Cc1ccc(Cl)cc1NC(=O)c1nc[nH]c1C(=O)Nc1nc2ccccc2[nH]1`: the Potency result in [1], in [2], in [3] and in assay [4] was “inactive” throughout.

Turning to `COc1ccc2cc1Oc1ccc(cc1)CC1c3cc(c(OC)cc3CCN1C)Oc1c(OC)c(OC)c(OC)c3c1C(C2)N(C)CC3` (stereo unspecified), the Potency entry in assay [1], in assay [2], in [3], in assay [4] and in assay [6] was “inactive” in each case.

In the case of `CC(C)CN(CC(=O)N(CCCN1CCCC1=O)CC(N)=O)C(=O)CNCCc1ccccc1F`, the Potency result in [1], in [2], in [3], in assay [4] and in assay [6] was “inactive” in each case.

In the case of `Cc1cc2ncc(-c3ccccc3)nc2cc1C`, the Potency entry in [1], in assay [2], in [3], in [4] and in assay [6] was “inactive” each time.

The record behind these values is PubChem BioAssay (NCATS).
